Assay outcomes as filed in PubChem.
CYP2C19 act: increases human CYP2C19 enzyme activity. P33261. recombinant CYP2C19, luciferin-H EGE luminescence; stronger effect = higher value; 0 = fully inhibited enzyme, 1 = untreated enzyme. activation factor at 5 µM. 96,000 tested, under 10 active. AID 1025;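 active = activation factor of at least 2 at 5 µM in the primary screen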
CYP2C19 inh: inhibitors of human CYP2C19. P33261. CYP2C19 Supersomes, luciferin-H EGE luminescence, 30 min. inhibition, % at 5 µM. 96,000 tested, 21% active. AID 778;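 active = CYP2C19 inhibition above a set limit at 5 µM in the primary screen, cut at about 50% in these data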
CYP2C9 act: CYP2C9 (human) activation | P11712 | recombinant CYP2C9, luciferin-H conversion, luminescence; stronger effect = higher value; factor 1 = untreated enzyme, 0 = blocked | activation factor at 5 µM | 96,000 tested, 1.4% active | AID 1024;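 active = activation factor of 2 or more for CYP2C9 at a 5 µM dose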
CYP2C9 inhib: human CYP2C9 inhibition; P11712; CYP2C9 Supersomes, luciferin-H conversion, luminescence; inhibition, % at 5 µM; 96,000 tested, 20% active; AID 777;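 active = blocking of liver enzyme CYP2C9 beyond about 50% at 5 µM, limit read from the data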
PTK2B oligo ant: Pyk2 (human) oligomerization antagonism; z-score (the deposit names both 25 µM and 10 µM); 99,000 tested, 0.83% active; Q293 cells, Pyk2 FERM NanoBiT luminescence; stronger effect = lower value; AID 1347419; Q14289;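 active = Z-score of -3 or lower, scaled per plate to the spread of control and sample wells; inactive = z-score above -3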;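 also: negative z-score means lost luminescence so less FERM oligomerization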
Target sequence (Q14289 whole entry, looked up): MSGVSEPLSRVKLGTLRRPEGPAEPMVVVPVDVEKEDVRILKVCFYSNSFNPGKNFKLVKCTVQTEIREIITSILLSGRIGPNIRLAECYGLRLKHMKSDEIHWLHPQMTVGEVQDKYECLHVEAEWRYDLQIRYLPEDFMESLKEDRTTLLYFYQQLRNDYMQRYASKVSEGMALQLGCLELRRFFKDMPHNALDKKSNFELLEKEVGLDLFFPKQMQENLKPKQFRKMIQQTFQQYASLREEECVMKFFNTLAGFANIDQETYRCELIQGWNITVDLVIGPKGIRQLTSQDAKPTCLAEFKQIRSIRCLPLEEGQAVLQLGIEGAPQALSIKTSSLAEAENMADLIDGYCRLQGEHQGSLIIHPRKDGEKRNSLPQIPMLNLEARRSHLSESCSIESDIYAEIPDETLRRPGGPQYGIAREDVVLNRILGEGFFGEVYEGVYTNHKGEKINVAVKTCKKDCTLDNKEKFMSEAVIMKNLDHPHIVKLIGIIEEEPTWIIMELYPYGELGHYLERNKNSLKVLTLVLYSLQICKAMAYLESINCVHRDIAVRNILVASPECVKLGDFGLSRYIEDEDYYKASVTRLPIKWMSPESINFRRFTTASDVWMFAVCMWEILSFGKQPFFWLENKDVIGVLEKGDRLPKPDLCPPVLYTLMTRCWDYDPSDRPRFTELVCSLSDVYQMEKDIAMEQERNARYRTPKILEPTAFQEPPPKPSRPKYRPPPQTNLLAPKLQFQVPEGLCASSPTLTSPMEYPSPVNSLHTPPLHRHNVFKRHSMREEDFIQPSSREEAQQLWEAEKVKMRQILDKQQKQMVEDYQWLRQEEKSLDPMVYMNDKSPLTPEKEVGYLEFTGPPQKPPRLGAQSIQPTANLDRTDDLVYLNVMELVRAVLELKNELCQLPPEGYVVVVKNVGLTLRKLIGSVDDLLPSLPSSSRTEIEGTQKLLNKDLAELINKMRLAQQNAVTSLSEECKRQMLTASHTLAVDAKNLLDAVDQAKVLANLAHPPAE
A number is an active result; - = inactive; . = not tested or not shown. Only some compounds are listed: those with a hit (about 28% of all), similar ones and a draw of the others.

SMILES	CYP2C19 act	CYP2C19 inh	CYP2C9 act	CYP2C9 inhib	PTK2B oligo ant
O=C(c1cccc(S(=O)(=O)N2CCCC2)c1)N1CCN(c2ccccc2)CC1	-	67.3	-	-	-
Cc1cc(C)c(C#N)c(SCS(=O)Cc2ccccc2)n1 (stereo not drawn)	-	68.4	-	-	-
Cc1c(-c2ccccc2)oc2nc3c(c(=O)n(C)c(=O)n3C)n12	-	-	-	-	.
CC1(C)NC(=O)N(CCCOc2ccc(Br)cc2Cl)C1=O	-	92	-	51	-
COc1ccc(CCN2CC(C#N)=C3c4cc(OC)c(OC)cc4CCN3C2)cc1OC	-	64.6	-	75.5	.
CCOC(=O)C1C(=O)NC(c2ccccc2)=NC1c1ccc(F)cc1 (stereo not drawn)	-	58	-	-	-
O=C(NC1CCCC1)c1noc2c1CCCCC2	-	-	-	-	-
O=C(CSc1nnc(-c2cccnc2)n1Cc1ccco1)N1CCc2ccccc21	-	56	-	-	-
Cc1cccc(C)c1NC(=S)NN(Cc1ccccc1)c1ccccc1	-	-	-	-	-
O=C(c1ccc(Oc2ccccc2)cc1)c1nc2c(n1O)CCCC2	-	-	-	67	-
COc1ccc2c(c1)-c1c(ssc1=S)C(C)(C)N2C(=O)CSC1=NCCS1	-	72	-	73	-
COc1ccc(CCCc2nnc(SCC(=O)Nc3cc(C)c(C)cc3Br)o2)cc1	-	69	-	83	-
CCCC(CCC)C(=O)Nc1ccncc1	-	91	-	79	-
CC1CCC(C(C)C)C(OC(=O)C[n+]2cccc(C(N)=O)c2)C1 (stereo not drawn)	-	-	-	-	-
CN(C)c1ccc(C(=O)OCc2ccc(Br)cc2)cc1	-	-	-	-	-
Cc1c(NS(=O)(=O)c2ccccc2)cc(Cl)c(O)c1C	-	99	2.5	-	-
O=[N+]([O-])c1ccc2c(c1)C(N1CCOCC1)/C(=C/COc1ccc(F)cc1)O2 (stereo not drawn)	-	84	-	54	-
c1cnc2ccc(C(c3nnnn3C3CCCCC3)N3CCN4CCCC4C3)cc2c1 (stereo not drawn)	-	-	-	68.8	-
c1cnc(N2CCN(c3ncnc4c3oc3ccccc34)CC2)nc1	-	-	-	-	.
COc1ccccc1NC(=O)N1CCN(c2ccc(F)cc2)CC1	.	.	.	.	-
Cc1cc(NC(=O)CSc2nc(C(C)C)nc3ccccc23)no1	-	-	-	-	-
COc1cc2[nH]cc(C(=O)NCc3cccs3)c(=O)c2cc1OC	.	.	.	.	-
Cc1ccc(-n2c(SCc3cn4ccsc4n3)nc3ccccc3c2=O)cc1	-	-	-	-	-
Cc1cc(C)n2c(Nc3ccc4c(c3)OCCO4)c(-c3ccc(C)o3)nc2n1	-	-	-	-	.
CC1CC(C)CN(S(=O)(=O)c2ccc3c(c2)oc(=O)n3CC(=O)N2CCOCC2)C1 (stereo not drawn)	-	-	-	-	.
SMILES	CYP2C19 act	CYP2C19 inh	CYP2C9 act	CYP2C9 inhib	PTK2B oligo ant
O=C(O)c1ccccc1NS(=O)(=O)c1cccc2cccnc12	-	-	-	-	-
O=c1c2ccccc2nc2n1CCCCN2	-	-	-	-	-
CCOC(=O)NCc1ccc(S(=O)(=O)Nc2ccccc2C)cc1	-	69	-	-	-
CCCc1cc(C(=O)NCCc2ccccc2)no1	-	63	-	-	.
C/C(=N\NC(=O)c1cccc(S(=O)(=O)Nc2ccccc2Cl)c1)c1ccc(-n2ccnc2)cc1	-	99	-	100	-
CCOC(=O)c1c(C)noc1CP(=O)(c1ccccc1)c1ccccc1	.	.	.	.	-
Cn1cccc1C(=O)NC(=O)COC(=O)c1ccccc1Sc1ccccc1C#N	-	-	-	-	-
CC(NC(=O)c1ccc(S(=O)(=O)N(C)C)cc1)c1ccccc1 (stereo not drawn)	-	-	-	54.1	-
COc1ccccc1N1CCN(C(c2cccs2)C(C)NS(=O)(=O)c2ccccc2)CC1 (stereo not drawn)	-	72.3	-	85.8	.
CCCc1cc(C(=O)Nc2cccnc2Cl)no1	-	-	-	-	-
O=C(NCCCCc1ccccc1)C12CN(Cc3ccccc3)CC1C(c1ccc([N+](=O)[O-])cc1)=NO2 (stereo not drawn)	-	78	-	58	.
COc1ccc(C(=O)NCC23C=CC(O2)C2C(=O)N(Cc4ccccc4)C(=O)C23)cc1 (stereo not drawn)	-	62.1	-	-	-
O=C(/C=C/c1c(Cl)cccc1Cl)n1cccn1	.	.	.	.	-
Cc1c(C)c2cc(Cl)c(OCc3nn[nH]n3)cc2oc1=O	-	92.3	-	93.6	-
CCCC(=O)N1CC2(C)CN(C(=O)CCC)CC(CCC)(C1)C2=O	-	-	-	-	-
COc1ccc(/C=N/NS(=O)(=O)c2ccccc2)cc1OC(=O)c1ccc(C)cc1	-	-	-	89	-
CCCOc1ccc(C2C(C(=O)OC)=CN(CCOC)C=C2C(=O)OC)cc1	-	-	-	-	-3.46
O=c1c2ccccc2nnn1CSc1ccccc1F	.	.	.	.	-
CCC(C)(C)NC(=O)CN(C(=O)c1snc(C(N)=O)c1N)c1ccc2c(c1)OCCO2	-	-	-	64	-
CC(=O)c1ccc(Nc2ncnc3c2oc2ccccc23)cc1	-	-	-	-	-
COC(=O)c1sc(S(=O)(=O)N2CCCCC2)c(C(=O)OC)c1C	-	62	-	-	-
N#CC1=C(N)SC(N)=C(C#N)C1CCC1CCCCC1	-	-	-	-	.
Cc1coc2cc3oc(=O)c4c(c3cc12)CCCC4	-	-	-	73.9	-
CCOc1ccc(N2C(=O)c3cccnc3C2Nc2ccc(C)cc2)cc1 (stereo not drawn)	-	-	-	-	-
CCOC(=O)N1CCC(NC(=O)c2cc3ccccn3n2)CC1	-	-	-	-	.
SMILES	CYP2C19 act	CYP2C19 inh	CYP2C9 act	CYP2C9 inhib	PTK2B oligo ant
O=C(CN1CCN(CCC(=O)Nc2ccccc2F)CC1)Nc1ccc(Cl)cc1	-	-	-	-	-
CCC(CC)NC(=O)Cc1ccccc1[N+](=O)[O-]	-	-	-	-	-
CCCCn1nnnc1NCc1ccc(C)s1	.	.	.	.	-
CC1CC(=O)c2cn3c(nc2C1)nc1ccccc13 (stereo not drawn)	-	-	-	-	-
C#CCn1c(S(=O)(=O)Cc2ccc(F)cc2)nc(-c2ccccc2)c1-c1ccccc1	-	98	-	92	-
N/C(=N\c1nc2c(c(=O)[nH]1)CCCC2)Nc1ccccc1Sc1ccccc1	-	-	-	63	-
Cn1c(SCC(=O)NC2CC2)nnc1-c1cccc(NC(=O)c2ccccc2F)c1	-	-	-	-	-
CCOC(=O)c1cnc(SCc2cccc(C)c2)nc1N	-	-	-	-	-
O=C(CN1C(=O)CSc2ccccc21)Nc1ccccc1C(=O)N1CCOCC1	-	-	-	-	-
O=C(COC(=O)c1ccc(Br)o1)NCc1cccs1	-	66.9	-	-	-
COc1cccc(-c2nc(NC(C)C)c3ccccc3n2)c1O	-	-	-	-	-
Cc1noc(/C=C/N(C)C)c1S(=O)(=O)N1CCCC(C(=O)NC2CCCCC2)C1 (stereo not drawn)	-	-	-	-	.
COCCOC(=O)C(C#N)c1nc2ccccc2nc1N1CCCC1 (stereo not drawn)	-	85	-	79	-
CCCCCn1c(N2CCOCC2)nc2c1c(=O)n(CC(N)=O)c(=O)n2C	-	-	-	-	-
CNC(=S)NCCc1ccc(OC)c(OC)c1	-	55.5	-	-	.
CC(C)CCN1CN(S(=O)(=O)c2cccs2)c2nc3ccccc3nc21	-	-	-	-	-
Cn1nc(-c2ccc(Cl)cc2)c2cc(C(=O)N3CCN(c4ccccn4)CC3)sc21	-	-	-	56.2	.
